The campaign covered roughly 310,000 compounds. About 14,000 (4.5%) showed an effect of 50% or more. The effect is printed as a negative number. This excerpt belongs to a sample that is enriched for strong results.
What follows are compounds tested against human ether-à-go-go-related gene (hERG) potassium channel (human, UniProt Q12809) (assay: primary screen, population patch clamp on CHO cells stably expressing hERG; higher = less effect of the substance).
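Note: peak tail current of the secondary pulse compared with the same well before compound.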

Chain of human ether-à-go-go-related gene (hERG) potassium channel (Q12809 whole entry, looked up): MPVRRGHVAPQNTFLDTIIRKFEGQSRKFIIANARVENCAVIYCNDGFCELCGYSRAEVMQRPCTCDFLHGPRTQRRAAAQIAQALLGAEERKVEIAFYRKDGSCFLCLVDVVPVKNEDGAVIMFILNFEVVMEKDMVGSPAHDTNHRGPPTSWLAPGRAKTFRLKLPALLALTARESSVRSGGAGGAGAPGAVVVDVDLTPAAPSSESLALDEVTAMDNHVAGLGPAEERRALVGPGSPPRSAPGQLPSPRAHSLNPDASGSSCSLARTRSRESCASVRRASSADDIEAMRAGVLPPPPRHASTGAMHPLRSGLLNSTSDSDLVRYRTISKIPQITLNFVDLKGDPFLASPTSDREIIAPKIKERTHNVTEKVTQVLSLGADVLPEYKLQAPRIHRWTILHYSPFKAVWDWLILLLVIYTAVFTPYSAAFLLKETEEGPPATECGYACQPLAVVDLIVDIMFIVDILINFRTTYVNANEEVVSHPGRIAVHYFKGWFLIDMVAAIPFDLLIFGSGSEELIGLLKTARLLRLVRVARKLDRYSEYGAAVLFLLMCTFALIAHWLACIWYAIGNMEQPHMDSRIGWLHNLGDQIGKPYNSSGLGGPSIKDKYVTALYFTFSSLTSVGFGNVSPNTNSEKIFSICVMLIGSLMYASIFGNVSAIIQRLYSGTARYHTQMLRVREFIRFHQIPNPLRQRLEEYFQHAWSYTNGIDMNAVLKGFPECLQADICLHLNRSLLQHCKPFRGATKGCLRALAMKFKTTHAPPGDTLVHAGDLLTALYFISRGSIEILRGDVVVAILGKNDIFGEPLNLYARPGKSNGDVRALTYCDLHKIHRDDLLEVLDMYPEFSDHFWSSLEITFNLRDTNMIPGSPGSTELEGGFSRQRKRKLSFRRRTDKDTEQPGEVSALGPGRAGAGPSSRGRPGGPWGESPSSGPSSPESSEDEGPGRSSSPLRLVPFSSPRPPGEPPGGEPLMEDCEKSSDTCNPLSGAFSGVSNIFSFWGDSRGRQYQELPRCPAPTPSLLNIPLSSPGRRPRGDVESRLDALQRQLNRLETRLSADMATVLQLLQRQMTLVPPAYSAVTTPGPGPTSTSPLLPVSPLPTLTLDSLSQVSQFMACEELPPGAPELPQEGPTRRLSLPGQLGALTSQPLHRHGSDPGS

SMILES | hERG current change (%, negative = inhibition) at 10uM
Cc1cc(=O)oc2cc(OCC(=O)NCCCn3ccnc3)ccc12 | 7.58%
O=C(CSc1ccc2nnc(-c3ccncc3)n2n1)Nc1ccc2c(c1)OCCO2 | 10.9%
Cc1nonc1OCCN1CCN(c2ccccc2[N+](=O)[O-])CC1.Cl | -37.2%
Cc1ccc(C(=O)c2cc(C)sc2NC(=O)CN2CCN(C(=O)c3ccco3)CC2)cc1 | -11.7%
COc1cccc(N2CCN(S(=O)(=O)c3ccc4c(c3)CC(C)N4C(=O)C3CC3)CC2)c1 (centres unmarked) | 17.8%
O=C(NCc1ccccc1F)C1CC(=O)N(c2ccc3c(c2)OCCO3)C1 (centres unmarked) | -2.83%
O=C(Nc1ccc2c(c1)OCCO2)C1CCN(C(=O)c2ccc(Cl)cc2)CC1 | -12.5%
CCCn1c(CN2CCN(C)CC2)nc2ccccc21 | -9.68%
OC(c1cc(-c2ccc(Cl)cc2)nc2ccccc12)C1CCCCN1 (centres unmarked) | -52.6%
Cc1ccc(N2CC(C(=O)Nc3ccc(S(=O)(=O)N4CCCC4)cc3)CC2=O)cc1C (centres unmarked) | 6.52%
Cc1cccc(NC(=O)CN2CCN(CC(=O)Nc3cccc(C)c3)CC2)c1 | -63.7%
Cc1cccc(-n2c3nc(=O)[nH]c(=O)c-3cc3cc([N+](=O)[O-])ccc32)c1 | -35.1%
COCCCn1c(C(=O)NC2CCCCC2C)cc2c(=O)n3cccc(C)c3nc21 (centres unmarked) | -12%
COC(=O)C1=C(c2cccc(C#N)c2)C[C@@H]2CC[C@H]1N2C(=O)N1CCOCC1 | 6.41%
O=C(O)c1ccc(NS(=O)(=O)c2ccc(Cl)c(Cl)c2)cc1O | -1.71%
Cc1cccc(-c2nnc(SCC#N)n2-c2ccccc2)c1 | -54.7%
Cc1ccc(NC(=O)C(=O)NCc2ccc(/C=N/NC(=O)c3c(C)nc4cc(C)ccn34)o2)cc1 | -64%
CC1CCN(S(=O)(=O)c2ccc3c(c2)N(CC(=O)NCCN2C(C)CCCC2C)C(=O)CS3)CC1 (centres unmarked) | -52.7%
COc1ccc(CCNC(=O)C2CCCN(Cc3nc(-c4cccc(Cl)c4)oc3C)C2)cc1OC (centres unmarked) | -84.1%
CCOc1ccc(NC(=O)c2ccc(NC(=S)NC3CCCCC3)cc2)cc1 | 20.9%
CCN(CC)c1ccc(/C=C2\SC(N)=NC2=O)cc1 | 7.42%
Cc1ccc(S(=O)(=O)N/N=C\c2ccc(Cl)c([N+](=O)[O-])c2)cc1 | 18.4%
CCC(=O)Nc1ccc(NC(=O)c2cc3ccccc3o2)cc1 | -2.45%

SMILES | hERG current change (%, negative = inhibition) at 10uM
Cc1ccc(-n2c(SCC(N)=O)nnc2-c2ccc(S(=O)(=O)N3CCCCC3)cc2)c(C)c1 | -52.7%
O=C(O)c1ccc(Br)c(S(=O)(=O)N2CCCC2)c1 | 9.91%
COc1ccc(S(=O)(=O)N2CCCC(C(F)(F)F)C2)cc1 (centres unmarked) | 10.2%
NC(=O)CSc1n[nH]c(-c2ccco2)n1 | 24%
COCCN1CCC(CNCc2cn[nH]c2-c2ccc(C)c(C)c2)C1 (centres unmarked) | -3.39%
COCCNC(=O)/C(C#N)=C/c1c(N2CCN(c3ccccc3)CC2)nc2c(C)cccn2c1=O | 5.92%
CCCc1ccc(C(=O)O/N=C(\N)c2ccccn2)cc1 | -0.642%
Cc1ccc(-c2csc3nnc(SCC(=O)Nc4nsc(-c5ccccc5)n4)n23)cc1 | -62.9%
NC(=S)N/N=C/c1ccc(C(F)(F)F)cc1 | 11%
COc1ccc(/C=C(\NC(=O)c2ccco2)C(=O)NCCc2nc3ccccc3[nH]2)cc1 | -42.6%
CCc1ccc(-c2nn(-c3ccccc3C)cc2C(=O)N2CCN(C3CCS(=O)(=O)C3)CC2)cc1 (centres unmarked) | -1.98%
Cc1ccc(N2CCN(CCCCN3C(=O)C4CCCN4C3=O)CC2)cc1.Cl (centres unmarked) | -23.9%
CCc1noc(C)c1C(=O)OC(C)C(=O)Nc1cc([N+](=O)[O-])ccc1OC (centres unmarked) | -53.1%
Cc1ccc(-c2nnc(SCC(=O)NNC(=O)COc3cccc4ccccc34)n2C)cc1 | 5.74%
Cc1cc(C(=O)Nc2sc(C)c(C)c2C#N)c(C)o1 | 20.6%
Cl.OC(COCC1COc2ccccc2O1)CN1CCc2ccccc2C1 (centres unmarked) | -64.9%
CCOc1ccc(CNc2ccc3c(c2)ncn3C(C)(C)C)cc1 | -58.6%
Cc1c(Cl)c([N+](=O)[O-])nn1CCCC(=O)O | 9.17%
CCN(CC)CCNC(=O)c1cc2ccccc2nc1Cl | 43.4%
COCCCNC(=O)Cn1nnc(-c2ccc(NC(=O)c3ccccc3F)cc2)n1 | -2.44%
CC(C)(OC(=O)c1ccc(F)cc1)c1cc2ccccc2c(=O)o1 | 3.1%
COc1ccc(CCNC(=O)Cc2nn(C)c(=O)c3ccccc23)cc1OC | 0.902%
N#Cc1c(Cl)nc(SCc2ccccc2)nc1-c1ccccc1 | 8.45%

SMILES | hERG current change (%, negative = inhibition) at 10uM
COc1ccc(OC)c(Nc2cc(C)nc3ccc(C)cc23)c1 | -68.6%
CC(OC(=O)c1ccc(Br)c(S(=O)(=O)N2CCOCC2)c1)C(=O)NC1CCCCC1C (centres unmarked) | -49.9%
CC(C(O)c1ccc(O)cc1)N1CCC(Cc2ccccc2)CC1.O.O=C(O)C(O)C(O)C(=O)O (centres unmarked) | -65.4%
O=C(Nc1cccc(S(=O)(=O)N2CCCCC2)c1)C1CCN(C(=O)c2ccc(Cl)cc2)CC1 | -31.7%
COc1ccc(OCC(=O)Nc2c(C(=O)N3CCN(C)CC3)oc3ccccc23)cc1 | -42%
COc1ccccc1CNC(=O)CC(C)c1ccccc1 (centres unmarked) | 4.63%
COCC1CCCN(Cc2nc(C(c3ccccc3)c3ccccc3)no2)C1 (centres unmarked) | -19.6%
O=C(COc1ccc(Cl)cc1)N(Cc1ccco1)C1CCS(=O)(=O)C1 (centres unmarked) | -20.5%
CCCN(CCC)CC(O)COc1ccccc1C(=O)Nc1ccccc1.Cl (centres unmarked) | -68.2%
Cc1nnc(-c2cnn(-c3ccccc3)c2N)n1Cc1cccc(C(F)(F)F)c1 | -18.8%
CSc1cccc(NC(=S)N(CCN(C)C)C(C)c2ccncc2)c1 (centres unmarked) | -50.6%
O=C(CN1CCN(c2ccccc2)CC1)Nc1ccc(Oc2ccccc2)cc1 | 15.6%
CCOc1ccc(C(=O)NCCC(=O)NCCCC(=O)O)cc1 | 6.08%
COc1ccc(N(C(C)=O)S(=O)(=O)c2cccs2)cc1 | 7.03%
O=C(NCCc1csc(-c2cccnc2)n1)c1ccccc1Br | -4.05%
Nc1cccc(S(=O)(=O)Nc2ccccc2)c1 | 25.5%
O=C(CSc1nc(NS(=O)(=O)c2ccccc2)cc(=O)[nH]1)Nc1ccc(F)cc1 | 10.7%
CCOC(=O)N1CCN(S(=O)(=O)c2ccc(C(=O)N(CCCN(C)C)c3nc4ccc(OC)cc4s3)cc2)CC1.Cl | -73.5%
CCCCNC(=O)c1cc2c(-c3ccc(Cl)cc3)nn(C)c2s1 | -7.09%
CCN1C(=NCCOC)N[C@@H](CCc2ccccc2)[C@H](C(=O)OC)[C@H]1C | -1.21%
C=CCc1ccc(OCCn2cncn2)c(OC)c1 | 7.93%
Cc1ccc(N=Nc2c(O)n(CN3CCOCC3)c3ccccc23)cc1 | 3.48%
Cc1cc2cc(CCNC(=O)c3cccc([N+](=O)[O-])c3)c(=O)[nH]c2cc1C | -47.1%

SMILES | hERG current change (%, negative = inhibition) at 10uM
O=C(c1cccs1)N1CCN(C(=O)c2ccco2)c2ccccc2C1 | -13.6%
CCC(=O)N1CCc2cc(S(=O)(=O)CCC(=O)NCc3ccc4c(c3)OCO4)ccc21 | 0.659%
C=CCn1c(CCNC(=O)c2cccs2)nnc1SCC(=O)c1ccc(Br)cc1 | -67.1%
Cc1cc(C)c(C#N)c(Nc2ccccc2C)n1 | 12.4%
COc1ccc(-c2cn(-c3ccccc3)c3[n+]2CCS3)cc1 | -38%
CN(C)c1cc2c(cc1NS(=O)(=O)c1ccccc1)n(C)c(=O)n2C | 10.5%
O=C(N/N=C/c1ccccc1)c1ccc(N2CCCC2=O)cc1 | 5.87%
Cc1ccc(S(=O)(=O)Nc2cc(C)c(O)c(Sc3n[nH]c(C)n3)c2)cc1 | 2.79%
Cc1ccc(NS(=O)(=O)c2cccc(C(=O)NCC(c3ccc(F)cc3)N3CCOCC3)c2)cc1 (centres unmarked) | -16.8%
Cc1cc(SCC(=O)NCCC2=CCCCC2)nc2ccccc12 | -10.9%
CC(=O)Nc1ccc(NC(=O)CSc2ccc(-c3cccnc3)nn2)cc1 | 24.7%
CSc1ccc(CN2CCC(Cc3ccccc3)CC2)cc1 | -65.4%
O=C1/C(=C\c2ccco2)SC(=S)N1Cc1ccccc1 | 10.8%
CCOCCn1c(COc2ccc(C)cc2)nc2ccccc21 | -52.6%
CC1CCCCN1C(=O)/C(=C\c1ccccc1)c1ccccc1 (centres unmarked) | -17.4%
Cc1sc(NC(=O)c2ccco2)c(C(c2cccnc2)N2CCN(c3ccc(F)cc3)CC2)c1C (centres unmarked) | 1.92%
Cc1ccc(S(=O)(=O)NCc2ccc(C(=O)N3CCN(c4ccccc4)CC3)cc2)cc1 | -18.6%
CCS(=O)(=O)N1CCN(C2Cc3ccccc3C2)CC1.O=C(O)C(=O)O | 3.3%
CCCCNC(=O)c1onc(CSc2ccc(Cl)cc2)c1C(=O)NCCCC | -20.5%
CCOC(=O)c1c(-c2ccccc2)cn2c(C)cc(C)nc12 | -22.9%

Source: paper PMC4336329 (PLoS ONE, 2015)
